Compound activity as filed in PubChem BioAssay.
Only some compounds are listed: those with a hit (about 1.1% of all), similar ones and a draw of the others.
NR2F2 inh = NR2F2 transcriptional activity inhibitors, primary screen, cell-based, luciferase reporter, HEK293T, luminescence | COUP transcription factor 2 (Homo sapiens), P24468 | HEK293T NGFI-A luciferase reporter | inhibition, % at 8.6 µM | 370,000 tested, 0.7% active | AID 686940, 2013;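 active = inhibition above a per-plate cutoff, mean inhibition of test wells between control levels plus 3 SD, cut at about 38% in these data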;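 also: cells cotransfected with COUP-TFII expression vector driving the NGFI-A reporter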
GalR3 antag = GalR3 antagonists in HEK293 cells, primary screen, cell-based, fluorescence readout | Galanin receptor type 3 (Homo sapiens), O60755 | HEK293 GalR3-CNG cAMP membrane potential fluorescence; galR3 body fused to GalR1 C-terminus | inhibition, % at 3 µM | 360,000 tested, 0.44% active | AID 651719, 2012;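 active = inhibition above the screen-wide average plus 3 SD, cut at about 13% in these data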;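 also: forskolin and galanin both at EC90 stimulate the cells; cAMP rise reported by CNG channel membrane potential dye signal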
SRC1 inh = SRC1 coactivator transcriptional activity inhibitors, primary screen, cell-based, luminescence; HEK293 GAL4-SRC1 luciferase reporter; inhibition, % at 3.6 µM; Nuclear receptor coactivator 1 (Homo sapiens), Q15788; AID 588354, 2011; 360,000 tested, 0.12% active;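 active = inhibition above the campaign mean plus 3 SD, with each screening campaign given its own cutoff, cut at about 60% in these data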
LRH-1 inv ag = LRH-1 (NR5A2) inverse agonists, primary screen, cell-based, luminescence, HEK293T, StAR-luciferase reporter. Nuclear receptor subfamily 5 group A member 2 (Homo sapiens), O00482. 360,000 tested, 0.13% active. LRH-1 transfected, 24 h. inhibition, % at 3.6 µM;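 active = inhibition above the mean inhibition of all tested compounds plus 3 SD, cut at about 73% in these data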
NCOA3 inh = SRC3 coactivator transcriptional activity inhibitors, primary screen, cell-based, luminescence | 360,000 tested, 0.17% active | inhibition, % at 3.6 µM | AID 588352, 2011 | Nuclear receptor coactivator 3 (Homo sapiens), Q9Y6Q9 | HEK293 GAL4-SRC3 luciferase reporter;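 active = inhibition above a per-campaign cutoff, the mean of all compounds plus 3 SD, cut at about 60% in these data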;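 also: higher means less SRC3-driven luciferase light from the GAL4 reporter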
NCOA2 inhibitor = inhibition of GAL4-SRC2 driven luciferase reporter, primary screen, SRC2 inhibitor project, cell-based, luminescence; Nuclear receptor coactivator 2 (Homo sapiens), Q15596; inhibition, % at 9 µM; HEK293 GAL4-SRC2 luciferase reporter; 370,000 tested, 0.17% active; AID 651957, 2012;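 active = inhibition above the mean inhibition of all tested compounds plus 3 SD, set per campaign, cut at about 52% in these data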
Target sequence (Q15596 whole entry, looked up, the tested form may be a part): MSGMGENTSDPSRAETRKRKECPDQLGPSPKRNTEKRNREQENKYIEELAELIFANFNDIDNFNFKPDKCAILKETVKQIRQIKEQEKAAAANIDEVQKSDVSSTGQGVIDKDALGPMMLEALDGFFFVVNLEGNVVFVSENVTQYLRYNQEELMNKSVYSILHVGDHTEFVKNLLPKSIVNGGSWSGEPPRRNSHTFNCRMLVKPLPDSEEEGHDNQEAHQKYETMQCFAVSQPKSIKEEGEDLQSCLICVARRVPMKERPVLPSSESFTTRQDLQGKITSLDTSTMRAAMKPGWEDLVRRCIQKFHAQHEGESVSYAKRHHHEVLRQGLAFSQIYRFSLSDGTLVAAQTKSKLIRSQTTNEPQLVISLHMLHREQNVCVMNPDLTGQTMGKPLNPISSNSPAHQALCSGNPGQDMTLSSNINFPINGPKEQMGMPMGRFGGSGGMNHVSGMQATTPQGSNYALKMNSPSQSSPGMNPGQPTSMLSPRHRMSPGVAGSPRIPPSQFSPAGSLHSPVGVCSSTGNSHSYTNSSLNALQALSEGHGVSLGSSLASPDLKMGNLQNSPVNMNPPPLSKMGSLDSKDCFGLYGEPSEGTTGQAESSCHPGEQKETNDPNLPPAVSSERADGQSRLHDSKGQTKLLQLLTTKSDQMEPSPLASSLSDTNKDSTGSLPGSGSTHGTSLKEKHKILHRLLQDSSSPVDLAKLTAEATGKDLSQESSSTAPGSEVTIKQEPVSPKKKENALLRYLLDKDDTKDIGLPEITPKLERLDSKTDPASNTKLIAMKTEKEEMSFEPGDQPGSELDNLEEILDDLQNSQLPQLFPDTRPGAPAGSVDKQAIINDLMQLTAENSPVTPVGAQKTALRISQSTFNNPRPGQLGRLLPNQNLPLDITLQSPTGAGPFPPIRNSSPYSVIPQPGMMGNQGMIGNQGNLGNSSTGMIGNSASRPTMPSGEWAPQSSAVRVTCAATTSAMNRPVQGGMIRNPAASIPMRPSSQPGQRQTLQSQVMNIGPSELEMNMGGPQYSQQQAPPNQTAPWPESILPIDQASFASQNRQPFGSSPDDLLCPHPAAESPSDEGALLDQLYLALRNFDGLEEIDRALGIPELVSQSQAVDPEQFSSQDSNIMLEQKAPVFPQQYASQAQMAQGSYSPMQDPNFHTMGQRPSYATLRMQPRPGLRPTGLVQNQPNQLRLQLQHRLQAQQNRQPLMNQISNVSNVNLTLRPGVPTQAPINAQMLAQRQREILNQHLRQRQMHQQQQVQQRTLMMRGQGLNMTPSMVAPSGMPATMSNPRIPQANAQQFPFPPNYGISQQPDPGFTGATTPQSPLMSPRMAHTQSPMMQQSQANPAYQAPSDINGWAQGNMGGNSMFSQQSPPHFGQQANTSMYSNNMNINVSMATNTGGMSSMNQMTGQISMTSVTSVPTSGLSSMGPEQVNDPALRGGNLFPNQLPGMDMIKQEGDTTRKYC
VP16 Luc counter = Gal4-VP16 luciferase reporter inhibitors, counter-screen for COUP-TFII antagonist project, cell-based, luminescence, HEK293; inhibition, % at 8.5 µM; 2,500 tested, 25% active; shares compounds with NR2F2 inh; in the data active = inhibition above about 13%
NR2F2 inh conf = NR2F2 transcriptional activity inhibitors, confirmation, cell-based, luciferase reporter, HEK293, triplicate; shares compounds with NR2F2 inh; HEK293 NGFI-A luciferase reporter, luminescence; inhibition, % at 8.5 µM; 2,500 tested, 45% active;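 active = mean inhibition over three repeats above a set limit taken from the earlier primary screen, cut at about 38% in these data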
Of the large screens only hits and unclear results are named; the others gave an inactive call (follow-up assays come after a bar, where shown).

COc1ccc(CC2(CO)CCN(Cc3ccc(NC(C)=O)cc3)CC2)cc1	none
Cc1ccccc1-n1ncc2c(SCC(=O)NC3CCCC3)ncnc21	NR2F2 inh 46.3 | VP16 Luc counter inactive | NR2F2 inh conf inactive
COc1ccc(CN2C(=O)C(C)N(C(=O)c3c(F)cccc3F)c3ccccc32)cc1 (stereo not drawn)	none
CCCCCCC[N+](CC)(CC)CCCCc1ccc(Cl)cc1	NR2F2 inh 40.8 | VP16 Luc counter 14.8 | NR2F2 inh conf inactive
CCN(CC)S(=O)(=O)c1cccc(C(=O)Nc2nc3cc4c(cc3s2)OCCO4)c1	NR2F2 inh 58.1 | VP16 Luc counter inactive | NR2F2 inh conf inactive
COc1cc(/C=C/C(=O)Nc2ccc(OC)c(S(=O)(=O)N3CCOCC3)c2)ccc1OC(F)F	NR2F2 inh 37.6 | VP16 Luc counter 13.3 | NR2F2 inh conf inactive
COc1ccc(-n2cc(-c3ccc(C)cc3)[n+]3c2SCC3)cc1	NR2F2 inh 66.5 | VP16 Luc counter inactive | NR2F2 inh conf 64.1
OCCNc1nc(NCCC2=CCCCC2)nc(N2CCOCC2)n1	none
O=C(/C=C/c1cccc2ccccc12)c1ccncc1	NR2F2 inh 39.5 | VP16 Luc counter inactive | NR2F2 inh conf inactive
COc1ccc(CCNc2ncnc3[nH]ncc23)cc1OC	none
COc1ccc(OC)c(NC(=O)c2cccc3c2C(=O)N(C2CCCCC2)C3)c1	none
Cc1ccccc1NC(=O)Cn1nc(-c2ccccc2)nc1-c1ccccc1	none
C#CCOCCOCCOCCNc1nc(N2CCN(C(=O)[C@H]([C@@H](C)CC)n3cc(CCCCN)nn3)CC2)nc(N2CCN(C(=O)[C@H](CCCCN)n3cc(CC(C)O)nn3)CC2)n1 (stereo partly drawn)	none
COc1ccccc1NC(=O)c1c(Nc2ccccc2C)sc(C(=O)Nc2cccc(Cl)c2)c1N	NR2F2 inh 38.4 | VP16 Luc counter inactive | NR2F2 inh conf 60.9
CCCn1c(NC(=O)c2cccc(S(=O)(=O)N3CCCC3)c2)nc2ccccc21	NR2F2 inh 44.6 | VP16 Luc counter inactive | NR2F2 inh conf inactive
O=C(Nc1nc2cc3c(cc2s1)OCCO3)c1cccs1	NR2F2 inh 42.4 | VP16 Luc counter inactive | NR2F2 inh conf inactive
CC1C/C(=C\c2cccnc2)C(=O)/C(=C/c2cccnc2)C1 (stereo not drawn)	NR2F2 inh 95.6, NCOA2 inhibitor 80.3 | VP16 Luc counter 90.7 | NR2F2 inh conf 105.1
Cc1cccc(C)c1-n1nnnc1SCC(=O)N1CCNC1=O	none
COC(=O)/C(=C\c1ccc(O)cc1)c1nc2ccccc2[nH]1	none
Cc1sc2ncnc(NCC(c3ccccc3)N(C)C)c2c1C (stereo not drawn)	none
Cc1ccc2c(c1)N(C)/C(=C/c1cccc[n+]1C)S2	NR2F2 inh 57.1 | VP16 Luc counter inactive | NR2F2 inh conf 42.5
COc1ccc(/C=C/C(=O)Nc2ccccc2F)cc1S(=O)(=O)N1CCOCC1	none
COc1ccc(N2CCN(c3ncnc4c3[nH]c3ccccc34)CC2)cc1	NR2F2 inh 52.0 | VP16 Luc counter inactive | NR2F2 inh conf 60.6
Cn1c(=O)cc(OCCCC(=O)Nc2cc(C(F)(F)F)ccn2)c2ccccc21	NR2F2 inh 71.1 (no result: GalR3 antag, SRC1 inh, LRH-1 inv ag, NCOA3 inh, NCOA2 inhibitor) | VP16 Luc counter 15.8 | NR2F2 inh conf inactive
